# Data from PubChem BioAssay (EPA / NIEHS).
# The source made the active and inactive calls. The calls were made as follows: active = hit-call score of the fitted dose curve at least 0.9, where 1 is the maximum; inactive = score below 0.9.
# Legend:
# Details in all cases: mRNA level, 48 h; actives raise or lower the signal
# [1] = read-out: matrix metalloproteinase-10 (MMP10), MMP10 (gene 4319); experiment: LTEA_HepaRG_MMP10: Life Technologies and Expression Analysis (LTEA) Assay for matrix metalloproteinase-10 (MMP10) using HepaRG (AID 2283517)
# Procedure, shortened: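 Transcript levels come from Fluidigm qRT-PCR normalized to three housekeeping genes, with curves fitted bidirectionally against 0.5% DMSO. Human HepaRG cells were dosed for 48 hours at concentrations up to 100 uM.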
# [2] = read-out: MYC, MYC (gene 4609); experiment: LTEA_HepaRG_MYC: Life Technologies and Expression Analysis (LTEA) Assay for MYC using HepaRG (AID 2283518)
# Procedure, shortened: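 Differentiated human HepaRG cells, plated 48 h then switched to serum-free induction medium, were exposed in duplicate for 48 h to 8-point half-log series up to 100 uM in 0.5% DMSO. MYC mRNA measured by qRT-PCR, normalized to ACTB/GAPDH/POLR2A.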
# [3] = read-out: matrix metalloproteinase-3 (MMP3), MMP3 (gene 4314); experiment: LTEA_HepaRG_MMP3: Life Technologies and Expression Analysis (LTEA) Assay for matrix metalloproteinase-3 (MMP3) using HepaRG (AID 2283519)
# Procedure, shortened: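 qRT-PCR read-out of MMP3 mRNA (normalised to three housekeeping genes) in HepaRG liver cells after 48 h chemical exposure; 8-point half-log series, top 100 uM, 0.5% DMSO vehicle. Bidirectional curve fitting against DMSO baseline.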
# [4] = read-out: Paternally Expressed 10 (PEG10), PEG10 (gene 23089); experiment: LTEA_HepaRG_PEG10: Life Technologies and Expression Analysis (LTEA) Assay for Paternally Expressed 10 (PEG10) using HepaRG (AID 2283520);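 as to AC50: PEG10 transcript by qRT-PCR normalised to ACTB GAPDH and POLR2A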
# Procedure, shortened: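 After 48 h exposure of differentiated HepaRG cells (0.5% DMSO vehicle, eight concentrations up to 100 uM, duplicates), PEG10 mRNA was measured by TaqMan qRT-PCR. Values were normalised to endogenous control genes and analysed bidirectionally against vehicle.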
# [5] = read-out: Nuclear factor NF-kappa-B p105 subunit (Homo sapiens) (UniProt P19838); experiment: LTEA_HepaRG_NFKB1: Life Technologies and Expression Analysis (LTEA) Assay for Nuclear Factor Kappa B Subunit 1 (NFKB1) using HepaRG (AID 2283521);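 also: TaqMan qRT-PCR transcript normalised to ACTB GAPDH and POLR2A housekeeping genes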
# Procedure, shortened: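 Differentiated human HepaRG cells in serum-free induction medium with 0.5% DMSO were exposed for 48 h to eight half-log concentrations, top 100 uM, in duplicate. NFKB1 mRNA measured by Fluidigm TaqMan qRT-PCR, normalised to ACTB, GAPDH and POLR2A; bidirectional fit versus DMSO.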
# [6] = read-out: Protein phosphatase 2A (PPP2R4), PTPA (gene 5524); experiment: LTEA_HepaRG_PPP2R4: Life Technologies and Expression Analysis (LTEA) Assay for Protein phosphatase 2A (PPP2R4) using HepaRG (AID 2283522)
# Procedure, shortened: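 Using HepaRG cultures maintained in 0.5% DMSO, chemicals are tested 48 h at up to 100 uM in duplicate. Induction or suppression of PPP2R4 mRNA, measured by qRT-PCR, is fitted bidirectionally against the vehicle baseline.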
# [7] = read-out: Phosphatase and tensin (PTEN), PTEN (gene 5728); experiment: LTEA_HepaRG_PTEN: Life Technologies and Expression Analysis (LTEA) Assay for Phosphatase and tensin (PTEN) using HepaRG (AID 2283523)
# Procedure, shortened: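 HepaRG, 48 h exposure, 8-pt half-log series from 100 uM top, 0.5% DMSO vehicle, duplicates. Readout: Fluidigm qRT-PCR of PTEN transcript; housekeeping normalization (ACTB, GAPDH, POLR2A). Gain or loss fitted relative to DMSO baseline.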
# [8] = read-out: solute carrier (SLC22A1), SLC22A1 (gene 6580); experiment: LTEA_HepaRG_SLC22A1: Life Technologies and Expression Analysis (LTEA) Assay for solute carrier (SLC22A1) using HepaRG (AID 2283524)
# Procedure, shortened: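 qRT-PCR readout (TaqMan, Fluidigm arrays) of SLC22A1 transcript, normalized to three housekeeping genes; bidirectional curve fit relative to 0.5% DMSO vehicle. Differentiated human HepaRG cells, 48 h chemical exposure, top concentration 100 uM, half-log steps, eight points.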
# [9] = read-out: Pyruvate Dehydrogenase Kinase 4 (PDK4), PDK4 (gene 5166); experiment: LTEA_HepaRG_PDK4: Life Technologies and Expression Analysis (LTEA) Assay for Pyruvate Dehydrogenase Kinase 4 (PDK4) using HepaRG (AID 2283525)
# Procedure, shortened: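 HepaRG (human liver line), 48 h chemical exposure, 8-pt half-log CRC top 100 uM, 0.5% DMSO vehicle, duplicates. Readout: TaqMan qRT-PCR of PDK4 mRNA, housekeeping-normalized; gain/loss fit relative to DMSO baseline.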
# [10] = read-out: NAD(P)H dehydrogenase [quinone] 1 (NQO1), NQO1 (gene 1728); experiment: LTEA_HepaRG_NQO1: Life Technologies and Expression Analysis (LTEA) Assay for NAD(P)H dehydrogenase [quinone] 1 (NQO1) using HepaRG (AID 2283526)
# Procedure, shortened: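 In this assay, gene expression is read by qRT-PCR after 48 h exposure of HepaRG cells to eight concentrations (max 100 uM, half-log) in 0.5% DMSO. Each chemical runs in duplicate, and activity is scored relative to vehicle.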
# [11] = read-out: succinate dehydrogenase complex iron sulfur subunit B (SDHB), SDHB (gene 6390); experiment: LTEA_HepaRG_SDHB: Life Technologies and Expression Analysis (LTEA) Assay for succinate dehydrogenase complex iron sulfur subunit B (SDHB) using HepaRG (AID 2283528)
# Procedure, shortened: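 HepaRG cells (~100,000/well, plated 48 h) exposed in duplicate for 48 h in serum-free induction medium to 8-point half-log series from 100 uM in 0.5% DMSO; mRNA by qRT-PCR normalised to ACTB, GAPDH, POLR2A; bidirectional fit versus DMSO.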
# [12] = read-out: Signal transducer and activator of transcription 3 (Homo sapiens) (UniProt P40763); experiment: LTEA_HepaRG_STAT3: Life Technologies and Expression Analysis (LTEA) Assay for Signal transducer and activator of transcription (STAT3) using HepaRG (AID 2283529)
# Procedure, shortened: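 HepaRG, 48 h exposure, 8-pt half-log series (top 100 uM), 0.5% DMSO vehicle, duplicates. Readout: STAT3 transcript by Fluidigm qRT-PCR, housekeeping-normalized; bidirectional fit vs DMSO baseline.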
# [13] = read-out: solute carrier (SLCO1B1), SLCO1B1 (gene 10599); experiment: LTEA_HepaRG_SLCO1B1: Life Technologies and Expression Analysis (LTEA) Assay for solute carrier (SLCO1B1) using HepaRG (AID 2283530)
# Procedure, shortened: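 Differentiated human HepaRG cells, plated 48 h, switched to serum-free induction medium and exposed in duplicate for 48 h to 8 half-log concentrations (top 100 uM) in 0.5% DMSO. SLCO1B1 mRNA by TaqMan qRT-PCR, normalized to ACTB/GAPDH/POLR2A.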
# [14] = read-out: sulfotransferase 2A1 (SULT2A1), SULT2A1 (gene 6822); experiment: LTEA_HepaRG_SULT2A1: Life Technologies and Expression Analysis (LTEA) Assay for sulfotransferase 2A1 (SULT2A1) using HepaRG (AID 2283531)
# Procedure, shortened: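 Differentiated human HepaRG cells in serum-free induction medium were exposed for 48 h to eight half-log concentrations (top 100 uM, 0.5% DMSO). SULT2A1 mRNA was measured by qRT-PCR, normalized to ACTB, GAPDH and POLR2A, and fitted bidirectionally against DMSO.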
# [15] = read-out: Transforming Growth Factor (TGFA), TGFA (gene 7039); experiment: LTEA_HepaRG_TGFA: Life Technologies and Expression Analysis (LTEA) Assay for Transforming Growth Factor (TGFA) using HepaRG (AID 2283532)
# Procedure, shortened: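 qRT-PCR read-out of TGFA transcript, normalized to three housekeeping genes, fitted bidirectionally against 0.5% DMSO baseline. Human HepaRG cultures received chemicals for 48 h at eight half-log concentrations, top 100 uM.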
# [16] = read-out: Transforming Growth Factor (TGFB1), TGFB1 (gene 7040); experiment: LTEA_HepaRG_TGFB1: Life Technologies and Expression Analysis (LTEA) Assay for Transforming Growth Factor (TGFB1) Transporter using HepaRG (AID 2283533)
# Procedure, shortened: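 Differentiated human HepaRG cells in serum-free induction medium were exposed in duplicate for 48 h to eight concentrations (top 100 uM, half-log steps, 0.5% DMSO). TGFB1 mRNA was quantified by qRT-PCR, normalized to ACTB, GAPDH, POLR2A, and fitted bidirectionally against DMSO.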
# [17] = read-out: TIMP1, TIMP1 (gene 7076); experiment: LTEA_HepaRG_TIMP1: Life Technologies and Expression Analysis (LTEA) Assay for TIMP1 using HepaRG (AID 2283534);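 also: TaqMan qRT-PCR signal normalized to ACTB GAPDH and POLR2A housekeeping genes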
# Procedure, shortened: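 Differentiated human HepaRG cells in serum-free induction medium were exposed 48 h to chemicals (8 half-log concentrations, top 100 uM, 0.5% DMSO). TIMP1 mRNA was quantified by TaqMan qRT-PCR, normalized to ACTB/GAPDH/POLR2A; bidirectional fit versus DMSO.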
# [18] = read-out: Tumor necrosis factor receptor 1 (TNFRSF1A), TNFRSF1A (gene 7132); experiment: LTEA_HepaRG_TNFRSF1A: Life Technologies and Expression Analysis (LTEA) Assay for Tumor necrosis factor receptor 1 (TNFRSF1A) using HepaRG (AID 2283535)
# Procedure, shortened: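 Differentiated human HepaRG cells were exposed in duplicate for 48 h in serum-free induction medium to eight concentrations (top 100 uM, half-log steps, 0.5% DMSO). TNFRSF1A mRNA was quantified by qRT-PCR, normalized to ACTB, GAPDH and POLR2A, then fitted bidirectionally against DMSO.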
# [19] = read-out: Nuclear factor erythroid 2-related factor 2 (Homo sapiens) (UniProt Q16236); experiment: LTEA_HepaRG_NFE2L2: Life Technologies and Expression Analysis (LTEA) Assay for Nuclear factor erythroid 2-related factor 2 (NFE2L2) Transcription Factor using HepaRG (AID 2283527);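 as to outcome: TaqMan qRT-PCR transcript level normalised to ACTB GAPDH and POLR2A housekeeping genes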
# Procedure, shortened: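 HepaRG, 48 h dosing, 8-pt half-log series from 100 uM in 0.5% DMSO, duplicates. Read-out: NFE2L2 mRNA by qRT-PCR (ACTB/GAPDH/POLR2A normalization). Bidirectional curve fit vs DMSO baseline.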
# Chain of Signal transducer and activator of transcription 3 (Homo sapiens) (P40763 whole entry, looked up): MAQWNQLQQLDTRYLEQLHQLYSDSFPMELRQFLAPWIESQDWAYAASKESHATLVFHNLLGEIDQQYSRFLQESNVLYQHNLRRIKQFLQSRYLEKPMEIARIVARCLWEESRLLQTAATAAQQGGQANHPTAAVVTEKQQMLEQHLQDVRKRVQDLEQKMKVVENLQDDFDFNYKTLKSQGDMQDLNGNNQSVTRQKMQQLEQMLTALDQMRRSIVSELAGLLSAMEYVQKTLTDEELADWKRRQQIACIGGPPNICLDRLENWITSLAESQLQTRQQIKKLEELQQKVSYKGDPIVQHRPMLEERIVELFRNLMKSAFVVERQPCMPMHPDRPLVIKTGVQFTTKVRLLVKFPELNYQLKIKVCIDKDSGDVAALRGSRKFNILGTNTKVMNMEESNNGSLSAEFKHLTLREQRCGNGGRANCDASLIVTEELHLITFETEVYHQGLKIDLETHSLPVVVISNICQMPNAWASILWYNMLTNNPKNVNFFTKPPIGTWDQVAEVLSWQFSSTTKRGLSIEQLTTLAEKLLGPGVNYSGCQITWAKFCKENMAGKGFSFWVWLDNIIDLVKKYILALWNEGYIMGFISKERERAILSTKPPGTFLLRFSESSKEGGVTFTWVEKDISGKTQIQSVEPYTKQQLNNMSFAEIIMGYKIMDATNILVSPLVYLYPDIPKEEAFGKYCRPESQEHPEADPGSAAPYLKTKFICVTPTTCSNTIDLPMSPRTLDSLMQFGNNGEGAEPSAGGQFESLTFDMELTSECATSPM
# Chain of Nuclear factor NF-kappa-B p105 subunit (Homo sapiens) (P19838 whole entry, looked up): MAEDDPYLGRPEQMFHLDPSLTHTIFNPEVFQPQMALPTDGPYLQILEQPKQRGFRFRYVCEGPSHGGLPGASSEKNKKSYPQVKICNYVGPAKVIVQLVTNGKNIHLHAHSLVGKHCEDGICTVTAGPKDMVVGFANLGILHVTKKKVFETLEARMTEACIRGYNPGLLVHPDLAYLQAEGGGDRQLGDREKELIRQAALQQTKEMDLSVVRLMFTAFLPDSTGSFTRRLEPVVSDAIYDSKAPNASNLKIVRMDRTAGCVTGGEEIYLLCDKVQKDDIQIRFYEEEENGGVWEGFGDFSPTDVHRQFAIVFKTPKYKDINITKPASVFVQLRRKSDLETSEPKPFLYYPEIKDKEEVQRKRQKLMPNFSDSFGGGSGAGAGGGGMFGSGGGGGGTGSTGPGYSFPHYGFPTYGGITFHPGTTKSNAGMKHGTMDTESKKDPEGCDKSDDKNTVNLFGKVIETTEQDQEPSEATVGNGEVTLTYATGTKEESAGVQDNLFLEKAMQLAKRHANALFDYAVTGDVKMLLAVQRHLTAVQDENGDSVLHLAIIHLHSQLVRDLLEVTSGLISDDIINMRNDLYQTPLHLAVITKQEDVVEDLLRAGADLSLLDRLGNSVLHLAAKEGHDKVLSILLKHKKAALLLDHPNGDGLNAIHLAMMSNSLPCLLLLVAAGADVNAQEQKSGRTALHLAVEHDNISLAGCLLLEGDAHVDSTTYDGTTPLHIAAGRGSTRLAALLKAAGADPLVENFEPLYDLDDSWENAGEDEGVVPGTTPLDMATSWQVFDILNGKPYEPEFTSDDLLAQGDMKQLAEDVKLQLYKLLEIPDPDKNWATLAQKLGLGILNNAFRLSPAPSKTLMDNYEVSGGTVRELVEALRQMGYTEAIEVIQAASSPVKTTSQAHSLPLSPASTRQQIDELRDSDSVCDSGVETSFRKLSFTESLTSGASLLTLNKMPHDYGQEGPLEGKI
# Chain of Nuclear factor erythroid 2-related factor 2 (Homo sapiens) (Q16236 whole entry, looked up): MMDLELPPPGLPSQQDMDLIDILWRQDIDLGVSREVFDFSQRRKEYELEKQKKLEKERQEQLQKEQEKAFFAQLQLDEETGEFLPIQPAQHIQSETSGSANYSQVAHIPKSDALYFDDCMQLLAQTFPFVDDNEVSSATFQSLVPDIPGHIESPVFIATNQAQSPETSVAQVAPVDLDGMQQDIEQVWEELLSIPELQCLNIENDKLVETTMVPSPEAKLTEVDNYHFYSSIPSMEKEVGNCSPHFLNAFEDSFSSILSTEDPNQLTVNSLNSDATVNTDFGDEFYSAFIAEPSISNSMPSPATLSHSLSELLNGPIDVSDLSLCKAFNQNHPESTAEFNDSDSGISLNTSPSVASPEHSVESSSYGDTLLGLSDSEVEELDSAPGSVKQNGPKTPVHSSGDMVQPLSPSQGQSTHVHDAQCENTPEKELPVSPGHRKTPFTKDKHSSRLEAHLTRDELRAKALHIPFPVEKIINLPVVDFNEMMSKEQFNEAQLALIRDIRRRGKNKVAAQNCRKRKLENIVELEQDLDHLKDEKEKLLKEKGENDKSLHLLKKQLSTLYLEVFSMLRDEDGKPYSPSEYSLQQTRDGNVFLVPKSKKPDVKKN
smiles,measurement,setting,value
NCCOCCOCCN,outcome,[1],inactive
same,outcome,[2],inactive
same,outcome,[3],inactive
same,outcome,[4],inactive
same,outcome,[5],inactive
same,outcome,[6],inactive
same,outcome,[7],inactive
same,outcome,[8],inactive
same,outcome,[9],inactive
same,outcome,[10],inactive
same,outcome,[11],inactive
same,outcome,[12],inactive
same,outcome,[13],inactive
same,outcome,[14],inactive
same,outcome,[15],inactive
same,outcome,[16],inactive
same,outcome,[17],inactive
same,outcome,[18],inactive
CC(C)NCC(O)c1ccc(O)c(O)c1 (stereo not given),outcome,[1],inactive
same,outcome,[2],inactive
same,outcome,[3],inactive
same,AC50,[4],149 nM (active)
same,AC50,[6],155 nM (active)
same,outcome,[7],inactive
same,AC50,[8],209 nM (active)
same,outcome,[9],inactive
same,outcome,[10],inactive
same,AC50,[19],200 nM (active)
same,outcome,[11],inactive
same,outcome,[12],inactive
same,AC50,[13],136 nM (active)
same,AC50,[14],194 nM (active)
same,outcome,[15],inactive
same,outcome,[16],inactive
same,outcome,[18],inactive
C/C=C/C=C/C(=O)O,outcome,[1],inactive
same,outcome,[2],inactive
same,outcome,[3],inactive
same,outcome,[4],inactive
same,outcome,[6],inactive
same,outcome,[7],inactive
same,outcome,[8],inactive
same,outcome,[9],inactive
same,outcome,[10],inactive
same,outcome,[19],inactive
same,outcome,[11],inactive
same,outcome,[12],inactive
same,outcome,[13],inactive
same,outcome,[14],inactive
same,outcome,[15],inactive
same,outcome,[17],inactive
same,outcome,[18],inactive
CCCC(=O)O,outcome,[1],inactive
same,outcome,[2],inactive
same,outcome,[3],inactive
same,outcome,[4],inactive
same,outcome,[5],inactive
same,outcome,[6],inactive
same,outcome,[7],inactive
same,outcome,[8],inactive
same,outcome,[9],inactive
same,outcome,[10],inactive
same,outcome,[11],inactive
same,outcome,[12],inactive
same,outcome,[13],inactive
same,outcome,[14],inactive
same,outcome,[15],inactive
same,outcome,[16],inactive
same,outcome,[17],inactive
same,outcome,[18],inactive
